Our source for the outcome and AC50 values is PubChem BioAssay (EPA / NIEHS).

Inconclusive results are not listed. Activity calls are given as the source filed them. The calls were made as follows, unless noted: active = hit-call score of the fitted dose curve at least 0.9, where 1 is the maximum; inactive = score below 0.9.

Test [1] addresses Glucocorticoid receptor (Homo sapiens) (UniProt P04150). Put plainly: ATG_GR_TRANS: Attagene TRANS-FACTORIAL HepG2 Assay for human Glucocorticoid Receptor (GR) (AID 2282978; active = hit-call score of the fitted dose curve at least 0.9, where 1 is the maximum;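 also: activators score as hits since higher reporter transcript over DMSO is fitted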). The note with it: HepG2 Attagene TRANS GR reporter, mRNA transcription. The method, boiled down:
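Measurement of GAL4-UAS-driven reporter mRNA in human HepG2 liver cells 24 h post-dosing, using RT-PCR with fluorescent labelling and capillary electrophoresis; the transfected constructs report exogenous NR-GAL4 chimera activity, fitted upward against DMSO.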

Test [2] addresses Bile acid receptor (Homo sapiens) (UniProt Q96RI1). Put plainly: ATG_FXR_TRANS: Attagene TRANS-FACTORIAL HepG2 Assay for Farnesoid X Receptor (FXR) (AID 2282979; active = hit-call score of the fitted dose curve at least 0.9, where 1 is the maximum;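 also: hits raise reporter mRNA above DMSO so AC50 marks FXR activation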). Particulars: HepG2 Attagene TRANS FXR-GAL4 reporter transcription. An outline of the steps:
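Reporter transcripts from transfected HepG2 cells were measured 24 h after dosing, using RT-PCR with capillary electrophoresis of 6-FAM-labelled fragments. The read-out reflects activity of exogenous FXR-Gal4 chimera on GAL4-UAS units, with induction relative to DMSO.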

For test [3], the target named is Oxysterols receptor LXR-alpha (Homo sapiens) (UniProt Q13133). Kind of test: ATG_LXRa_TRANS: Attagene TRANS-FACTORIAL HepG2 Assay for human Liver X Receptor alpha (LXRa) (AID 2282980; active = hit-call score of the fitted dose curve at least 0.9, where 1 is the maximum). Particulars: HepG2 Attagene TRANS reporter, LXRa transactivation. The method, boiled down: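 Chemical-induced reporter mRNA measured by RT-PCR with fluorescent labelling and capillary electrophoresis after 24 h dosing of transiently transfected HepG2 cells expressing exogenous NR-Gal4 chimeras; increases scored against DMSO baseline.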

In test [4] the target is Oxysterols receptor LXR-beta (Homo sapiens) (UniProt P55055). Put plainly: ATG_LXRb_TRANS: Attagene TRANS-FACTORIAL HepG2 Assay for human Liver X Receptor beta (LXRb) (AID 2282981; active = hit-call score of the fitted dose curve at least 0.9, where 1 is the maximum). The note with it: HepG2 Attagene TRANS GAL4-LXRb reporter, mRNA. The method, boiled down: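 In this TRANS format, exogenous chimeric NR-Gal4 protein activity, not endogenous factors, drives reporter expression in transfected human HepG2 cells. Exposure lasted 24 h; reporter mRNA was read by fluorescent capillary electrophoresis.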

The target of test [5] is Hepatocyte nuclear factor 4-alpha (Homo sapiens) (UniProt P41235). Kind of test: ATG_HNF4a_TRANS: Attagene TRANS-FACTORIAL HepG2 Assay for human Hepatocyte Nuclear Factor 4 alpha (HNF4a) (AID 2282982; active = hit-call score of the fitted dose curve at least 0.9, where 1 is the maximum). The note with it: HepG2 HNF4a transactivation reporter, mRNA readout. An outline of the steps: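 Cells used were human HepG2, transiently carrying GAL4-UAS reporter units read out against exogenous NR-GAL4 chimeras. Reporter transcript levels after 24 h dosing were quantified by fluorescent RT-PCR and capillary electrophoresis.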

Test [6] has as its target Transcriptional activator Myb (Homo sapiens) (UniProt P10242). Kind of test: ATG_Myb_CIS: Attagene CIS-FACTORIAL HepG2 Assay for human Myeloblastosis (Myb) Proto-Oncogene Transcription Factor (AID 2282986). Particulars: HepG2 Attagene CIS-FACTORIAL Myb reporter transcription; actives raise or lower the signal. The method, boiled down:
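Fluorescence signals from capillary electrophoresis of RT-PCR-amplified reporter cDNA give the read-out. Cells: HepG2 transfected with multiple cis-regulated reporter units. Exposure lasts 24 hours; DMSO defines baseline for gain or loss of signal.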

The target in test [7] is Nuclear respiratory factor 1 (Homo sapiens) (UniProt Q16656). Put plainly: ATG_NRF1_CIS: Attagene CIS-FACTORIAL HepG2 Assay for human Nuclear Respiratory Factor 1 (NRF1) Orphan Gene (AID 2282987). The note with it: HepG2 NRF1 cis-element reporter, Attagene multiplex; actives raise or lower the signal. The method, boiled down:
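Transcriptional reporter readout, one component of a 52-endpoint multiplexed HepG2 panel. Exposure 24 h; mRNA detected via RT-PCR and fluorescent capillary electrophoresis; fitting in both directions against DMSO.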

The nature of test [8]: ATG_NFI_CIS: Attagene CIS-FACTORIAL HepG2 Assay for human Nuclear Factor I (NFI) (AID 2282989). Particulars: HepG2 cis-regulatory reporter, NFI response element transcription; actives raise or lower the signal. The method, boiled down:
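Endogenous TF activity in HepG2 cells transiently transfected with cis-element-driven multiplexed reporter units, read 24 h after dosing. Reporter mRNA quantified by RT-PCR, 6-FAM labelling, HpaI digestion and capillary electrophoresis; bidirectional fit versus DMSO.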

For test [9], the target named is Myc proto-oncogene protein (Homo sapiens) (UniProt P01106). Kind of test: ATG_Myc_CIS: Attagene CIS-FACTORIAL HepG2 Assay for human Myelocytomatosis (Myc) Proto-Oncogene Transcription Factor (AID 2282990). Particulars: HepG2, Attagene cis-reporter transcription factor activity; actives raise or lower the signal. An outline of the steps: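 HepG2 cells transiently transfected with multiple cis-promoter-driven reporter transcription units, so endogenous TF activity is read. After 24 h compound exposure, reporter mRNA was quantified by RT-PCR, 6-FAM labelling, HpaI digestion and capillary electrophoresis; bidirectional fit versus DMSO.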

Test [10] can be described thus: ATG_NRF2_ARE_CIS: Attagene CIS-FACTORIAL HepG2 Assay for human Nuclear Factor Erythroid 2 Related Factor 2 (NFR2) response to Antioxidant Response Elements (ARE) (AID 2282992).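 As to AC50: reporter mRNA level measured by RT-PCR and capillary electrophoresis fluorescence.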 Particulars: HepG2 Attagene ARE/NRF2 reporter, transcription factor activity; actives raise or lower the signal. An outline of the steps: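 Transient MRTU transfection of HepG2; 24 h compound exposure; TriZol RNA, RT with oligo(dT), PCR, 6-FAM primer extension, HpaI cut, CE. Bidirectional fit vs DMSO.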

A short description of test [11]: ATG_Oct_MLP_CIS: Attagene CIS-FACTORIAL HepG2 Assay for human Octamer-Binding Transcription Factor (Oct) (AID 2282993). Particulars: HepG2 Attagene cis-factorial Oct reporter, mRNA; actives raise or lower the signal. The method, boiled down: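 HepG2 cells transiently transfected with cis-element-driven reporter transcription units (endogenous TF activity); 24 h compound exposure. Reporter mRNA quantified by RT-PCR, 6-FAM labelling, HpaI digestion and capillary electrophoresis; bidirectional fit versus DMSO baseline.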

Test [12] addresses Cellular tumor antigen p53 (Homo sapiens) (UniProt P04637). Kind of test: ATG_p53_CIS: Attagene CIS-FACTORIAL HepG2 Assay for human p53 Transcription Factor (AID 2282994). The note with it: HepG2 p53 cis-element reporter, Attagene mRNA; actives raise or lower the signal. An outline of the steps: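 HepG2, transient MRTU transfection (cis promoter elements, endogenous TFs); 24 h dosing; RNA isolation, RT-PCR, 6-FAM primer extension, HpaI digest, CE fluorescence; bidirectional fit vs DMSO.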

For test [13], the target named is Estrogen-related receptor gamma (Homo sapiens) (UniProt P62508). Put plainly: ATG_ERRg_TRANS: Attagene TRANS-FACTORIAL HepG2 Assay for human Estrogen-Related Receptor gamma (ERRg) (AID 2282977; active = hit-call score of the fitted dose curve at least 0.9, where 1 is the maximum;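 also: hits increase reporter signal over DMSO so potencies reflect activators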). Particulars: HepG2 Attagene TRANS reporter, ERRg transactivation. An outline of the steps:
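Transfect HepG2 with multiple GAL4-UAS reporter transcription units; dose chemicals 24 h; isolate RNA, reverse-transcribe with oligo(dT), PCR-amplify, label with 6-FAM, digest with HpaI; size fragments by capillary electrophoresis. DMSO serves as negative control.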

The target of test [14] is Nuclear receptor subfamily 4 group A member 2 (Homo sapiens) (UniProt P43354). Kind of test: ATG_NURR1_TRANS: Attagene TRANS-FACTORIAL HepG2 Assay for human Nuclear Receptor Related Protein 1 (NURR1) (AID 2282985; active = hit-call score of the fitted dose curve at least 0.9, where 1 is the maximum). The note with it: HepG2 Attagene TRANS reporter, mRNA readout. The method, boiled down: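 After 24 h chemical dosing, total RNA from transiently transfected HepG2 cells was reverse-transcribed and reporter cDNA PCR-amplified, FAM-labelled and analysed by capillary electrophoresis. Activity fitted in positive direction, DMSO as negative control.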

Test [15] in a line: ATG_NF_kB_CIS: Attagene CIS-FACTORIAL HepG2 Assay for human Nuclear Factor Kappa B (NF-kB) (AID 2282991). The note with it: HepG2 Attagene cis-factorial NF-kB reporter mRNA; actives raise or lower the signal. An outline of the steps:
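HepG2, transient multi-reporter transfection, cis promoter elements (endogenous TFs). 24 h exposure. Total RNA → RT → PCR → 6-FAM label → HpaI → CE. Gain/loss vs DMSO.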

The nature of test [16]: ATG_M_06_TRANS: Attagene TRANS-FACTORIAL HepG2 Assay for M06 Transcription Factor (Internal Marker) (AID 2282983; active = hit-call score of the fitted dose curve at least 0.9, where 1 is the maximum). The note with it: HepG2 Attagene TRANS M06 internal marker reporter. The method, boiled down: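 Cells: HepG2, transient multi-reporter transfection. Exposure: 24 h. Detection: RT-PCR, 6-FAM labelling, HpaI digestion (2 h, 37 °C), capillary electrophoresis. Baseline: DMSO.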

Test [17] can be described thus: ATG_M_32_TRANS: Attagene TRANS-FACTORIAL HepG2 Assay for M32 Transcription Factor (Internal Marker) (AID 2282984; active = hit-call score of the fitted dose curve at least 0.9, where 1 is the maximum;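 also: transcript level of a background control reporter unit measured by RT-PCR and capillary electrophoresis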). Particulars: HepG2 Attagene TRANS M32 internal marker reporter. The method, boiled down: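 Human hepatoma HepG2, transient MRTU transfection, 24 h treatment. RNA → RT-PCR → fluorescent primer extension → HpaI digest (2 h, 37 C) → CE. Positive-direction fit vs DMSO.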

Sequence of Cellular tumor antigen p53 (Homo sapiens) (P04637 whole entry, looked up): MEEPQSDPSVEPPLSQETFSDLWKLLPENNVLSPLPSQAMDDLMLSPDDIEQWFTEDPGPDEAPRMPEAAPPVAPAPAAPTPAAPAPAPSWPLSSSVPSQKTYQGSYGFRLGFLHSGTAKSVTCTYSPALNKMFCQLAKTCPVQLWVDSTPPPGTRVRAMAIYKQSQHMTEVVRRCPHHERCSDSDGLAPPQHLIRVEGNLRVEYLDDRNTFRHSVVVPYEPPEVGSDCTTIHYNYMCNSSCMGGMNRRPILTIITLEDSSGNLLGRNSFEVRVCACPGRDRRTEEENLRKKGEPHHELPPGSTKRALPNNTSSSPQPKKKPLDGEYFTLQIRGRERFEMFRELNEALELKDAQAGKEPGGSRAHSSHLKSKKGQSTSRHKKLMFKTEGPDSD
Sequence of Glucocorticoid receptor (Homo sapiens) (P04150 whole entry, looked up, the tested form may be a part): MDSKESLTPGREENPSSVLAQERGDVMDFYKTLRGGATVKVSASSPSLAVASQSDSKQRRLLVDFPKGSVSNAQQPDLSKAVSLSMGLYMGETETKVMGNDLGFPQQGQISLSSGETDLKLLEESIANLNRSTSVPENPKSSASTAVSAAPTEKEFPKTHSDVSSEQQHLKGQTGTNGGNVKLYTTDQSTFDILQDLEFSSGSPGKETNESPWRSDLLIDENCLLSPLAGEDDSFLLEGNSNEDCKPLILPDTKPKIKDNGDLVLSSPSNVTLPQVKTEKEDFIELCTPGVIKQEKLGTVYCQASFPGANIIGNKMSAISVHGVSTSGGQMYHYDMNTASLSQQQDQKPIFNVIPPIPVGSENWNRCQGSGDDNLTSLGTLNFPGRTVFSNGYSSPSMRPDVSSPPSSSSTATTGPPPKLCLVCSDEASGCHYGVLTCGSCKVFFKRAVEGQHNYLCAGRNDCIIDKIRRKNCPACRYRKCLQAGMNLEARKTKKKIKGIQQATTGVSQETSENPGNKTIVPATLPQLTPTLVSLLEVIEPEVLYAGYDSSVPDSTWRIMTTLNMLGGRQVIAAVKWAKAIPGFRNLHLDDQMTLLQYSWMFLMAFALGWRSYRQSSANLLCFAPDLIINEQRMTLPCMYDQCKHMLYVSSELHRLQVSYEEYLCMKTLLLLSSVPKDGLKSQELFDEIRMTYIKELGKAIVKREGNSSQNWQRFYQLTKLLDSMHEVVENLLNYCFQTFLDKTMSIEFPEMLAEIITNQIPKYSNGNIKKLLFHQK
Sequence of Bile acid receptor (Homo sapiens) (Q96RI1 whole entry, looked up, the tested form may be a part): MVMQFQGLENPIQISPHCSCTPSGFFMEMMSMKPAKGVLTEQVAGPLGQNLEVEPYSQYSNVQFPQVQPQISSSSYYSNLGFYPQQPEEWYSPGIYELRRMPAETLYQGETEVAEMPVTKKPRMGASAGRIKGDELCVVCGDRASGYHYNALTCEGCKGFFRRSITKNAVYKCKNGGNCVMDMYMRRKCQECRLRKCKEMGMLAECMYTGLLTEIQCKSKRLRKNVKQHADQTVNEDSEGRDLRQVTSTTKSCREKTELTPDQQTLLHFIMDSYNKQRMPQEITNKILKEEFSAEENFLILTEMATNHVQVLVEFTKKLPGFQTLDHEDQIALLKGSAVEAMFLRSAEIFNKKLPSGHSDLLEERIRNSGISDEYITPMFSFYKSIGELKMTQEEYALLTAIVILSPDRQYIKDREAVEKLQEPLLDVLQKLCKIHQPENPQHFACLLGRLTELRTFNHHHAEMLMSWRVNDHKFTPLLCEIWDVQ
Sequence of Myc proto-oncogene protein (Homo sapiens) (P01106 whole entry, looked up): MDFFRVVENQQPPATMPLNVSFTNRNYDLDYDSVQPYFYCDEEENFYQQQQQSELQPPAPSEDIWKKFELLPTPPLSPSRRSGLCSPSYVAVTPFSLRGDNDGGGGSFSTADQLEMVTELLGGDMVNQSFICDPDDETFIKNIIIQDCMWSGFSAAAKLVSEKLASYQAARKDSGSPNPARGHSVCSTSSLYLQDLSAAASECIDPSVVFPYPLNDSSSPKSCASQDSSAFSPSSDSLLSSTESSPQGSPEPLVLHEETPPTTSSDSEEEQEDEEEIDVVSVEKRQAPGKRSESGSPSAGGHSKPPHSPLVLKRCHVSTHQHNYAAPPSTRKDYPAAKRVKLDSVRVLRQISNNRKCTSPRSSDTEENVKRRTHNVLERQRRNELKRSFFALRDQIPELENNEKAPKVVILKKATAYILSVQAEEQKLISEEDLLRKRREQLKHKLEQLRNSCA
Sequence of Hepatocyte nuclear factor 4-alpha (Homo sapiens) (P41235 whole entry, looked up, the tested form may be a part): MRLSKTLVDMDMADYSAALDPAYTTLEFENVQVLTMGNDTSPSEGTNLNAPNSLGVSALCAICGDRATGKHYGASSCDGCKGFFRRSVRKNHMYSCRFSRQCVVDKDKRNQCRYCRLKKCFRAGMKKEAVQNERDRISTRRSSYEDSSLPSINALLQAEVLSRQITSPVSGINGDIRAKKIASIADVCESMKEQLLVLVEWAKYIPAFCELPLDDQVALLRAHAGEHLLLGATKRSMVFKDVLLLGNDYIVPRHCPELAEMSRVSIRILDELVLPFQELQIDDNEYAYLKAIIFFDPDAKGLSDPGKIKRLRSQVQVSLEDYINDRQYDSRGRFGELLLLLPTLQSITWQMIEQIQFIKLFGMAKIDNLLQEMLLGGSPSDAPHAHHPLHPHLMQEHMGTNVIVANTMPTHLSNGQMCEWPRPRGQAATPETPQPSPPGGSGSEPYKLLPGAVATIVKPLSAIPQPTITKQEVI
Sequence of Nuclear respiratory factor 1 (Homo sapiens) (Q16656 whole entry, looked up): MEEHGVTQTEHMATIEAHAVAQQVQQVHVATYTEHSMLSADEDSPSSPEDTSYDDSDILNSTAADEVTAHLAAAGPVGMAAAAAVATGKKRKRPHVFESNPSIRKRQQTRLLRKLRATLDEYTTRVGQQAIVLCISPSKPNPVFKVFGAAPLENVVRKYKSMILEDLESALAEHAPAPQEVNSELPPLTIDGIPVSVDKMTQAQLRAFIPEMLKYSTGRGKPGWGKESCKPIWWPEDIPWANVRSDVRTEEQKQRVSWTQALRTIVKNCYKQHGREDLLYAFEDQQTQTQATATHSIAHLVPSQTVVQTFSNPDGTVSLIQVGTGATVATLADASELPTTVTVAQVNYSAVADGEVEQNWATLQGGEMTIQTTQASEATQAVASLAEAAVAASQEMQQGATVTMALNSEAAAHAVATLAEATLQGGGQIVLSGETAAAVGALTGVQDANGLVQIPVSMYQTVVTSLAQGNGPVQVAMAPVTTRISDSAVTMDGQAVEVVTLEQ
Sequence of Transcriptional activator Myb (Homo sapiens) (P10242 whole entry, looked up): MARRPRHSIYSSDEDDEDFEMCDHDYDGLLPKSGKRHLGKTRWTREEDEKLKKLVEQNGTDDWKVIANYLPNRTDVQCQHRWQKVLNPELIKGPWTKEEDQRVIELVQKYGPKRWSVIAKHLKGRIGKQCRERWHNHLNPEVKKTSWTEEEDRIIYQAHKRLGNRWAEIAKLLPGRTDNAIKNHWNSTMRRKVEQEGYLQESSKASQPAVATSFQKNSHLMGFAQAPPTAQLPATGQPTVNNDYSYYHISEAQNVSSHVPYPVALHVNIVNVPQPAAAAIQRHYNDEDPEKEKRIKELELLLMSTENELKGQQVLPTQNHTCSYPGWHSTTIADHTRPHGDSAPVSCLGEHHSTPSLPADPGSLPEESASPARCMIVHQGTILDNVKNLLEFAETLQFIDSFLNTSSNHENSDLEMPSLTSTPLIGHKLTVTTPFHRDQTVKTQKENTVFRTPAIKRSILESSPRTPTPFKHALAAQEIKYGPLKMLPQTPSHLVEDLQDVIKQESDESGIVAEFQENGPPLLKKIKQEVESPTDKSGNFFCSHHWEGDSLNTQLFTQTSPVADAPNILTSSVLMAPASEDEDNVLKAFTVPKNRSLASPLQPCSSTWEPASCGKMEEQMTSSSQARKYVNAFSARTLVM
Sequence of Oxysterols receptor LXR-beta (Homo sapiens) (P55055 whole entry, looked up, the tested form may be a part): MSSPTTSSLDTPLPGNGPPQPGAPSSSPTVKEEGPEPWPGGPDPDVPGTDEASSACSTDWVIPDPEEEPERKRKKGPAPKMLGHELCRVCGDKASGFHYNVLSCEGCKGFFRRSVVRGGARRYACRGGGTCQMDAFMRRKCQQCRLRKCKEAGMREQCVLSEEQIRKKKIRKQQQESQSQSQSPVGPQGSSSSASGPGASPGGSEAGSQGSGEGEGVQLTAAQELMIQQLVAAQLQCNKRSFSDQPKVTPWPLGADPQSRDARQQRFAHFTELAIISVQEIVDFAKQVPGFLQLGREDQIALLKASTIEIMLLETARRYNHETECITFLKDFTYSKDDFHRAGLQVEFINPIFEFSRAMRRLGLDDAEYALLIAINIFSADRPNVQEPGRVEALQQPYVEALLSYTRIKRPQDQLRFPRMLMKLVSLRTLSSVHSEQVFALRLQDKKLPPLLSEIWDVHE
Sequence of Nuclear receptor subfamily 4 group A member 2 (Homo sapiens) (P43354 whole entry, looked up): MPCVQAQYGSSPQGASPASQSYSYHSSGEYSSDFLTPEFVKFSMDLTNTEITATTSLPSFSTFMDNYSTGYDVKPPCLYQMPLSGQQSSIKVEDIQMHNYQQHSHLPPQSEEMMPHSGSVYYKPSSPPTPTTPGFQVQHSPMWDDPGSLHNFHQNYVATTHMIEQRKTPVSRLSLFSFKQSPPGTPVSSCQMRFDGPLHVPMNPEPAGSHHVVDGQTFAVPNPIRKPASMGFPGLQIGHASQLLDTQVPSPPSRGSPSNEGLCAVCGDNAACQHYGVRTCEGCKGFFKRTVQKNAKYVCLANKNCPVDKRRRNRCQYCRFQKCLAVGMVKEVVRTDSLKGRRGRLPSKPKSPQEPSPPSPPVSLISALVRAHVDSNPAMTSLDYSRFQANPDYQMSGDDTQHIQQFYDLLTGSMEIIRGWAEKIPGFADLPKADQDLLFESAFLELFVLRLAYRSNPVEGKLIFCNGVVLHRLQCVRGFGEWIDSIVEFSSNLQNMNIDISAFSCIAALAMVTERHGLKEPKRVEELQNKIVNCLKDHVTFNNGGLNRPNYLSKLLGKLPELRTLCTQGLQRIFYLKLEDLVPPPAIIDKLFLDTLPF

As for `O=C(Nc1ccccc1)c1cc(Cl)ccc1O`, the outcome in test [1], in test [2], in test [3], in [4], in test [5] and in [6] was inactive. Besides, the call in test [7], in test [9] and in test [12] was inactive. For the same compound, the AC50 was 5.49 µM (active) in [8], 2.35 µM (active) in test [10] and 15.1 µM (active) in [11].
For the compound `CCCCCCCC(=O)OCC`, the call in test [13], in test [2], in [4], in [14], in test [6] and in test [7] was inactive. Moreover, the compound was classed as inactive in test [8], in test [9], in [15], in [10], in [11] and in test [12].
With `Nc1ccc(O)c([N+](=O)[O-])c1`, the result in [13], in test [3], in test [4], in test [5], in test [16] and in test [6] was inactive. In addition, the compound was called inactive in test [7], in [8], in [9] and in [11]. The AC50 in test [15] was 37.2 µM (active).
On to `[Cl][Eu]([Cl])[Cl]`, for which the compound was called inactive in [1], in test [2], in test [16], in test [6], in test [7] and in test [8]. The compound was classed as inactive in [9], in test [15], in test [10] and in [12].
On to `CC(C)c1cc(C(C)C)cc(C(C)C)c1`, for which the call in [1], in [3], in test [4], in test [17] and in test [12] was inactive. Besides, the AC50 in test [14] is 7.9 µM (active); in test [6], 176 µM (active); in [7], 174 µM (active); in test [8] it was 151 µM (active); in test [9] it was 161 µM (active); in [10], 66.3 µM (active).
In the case of `CC(=O)CCC1=C(C)CCCC1(C)C`, the compound was called inactive in test [1], in [3], in test [4], in [16], in test [14] and in [6]. The result in test [8], in [9], in test [15] and in test [11] was inactive. Moreover, in test [10], the AC50 is 49.1 µM (active).
With `CN1CCN(C)CC1`, the compound was classed as inactive in [1], in test [2], in test [4], in test [5], in test [14] and in test [6]. Moreover, the result in test [7], in test [8], in test [9], in test [15], in test [10] and in test [11] was inactive. In test [12], the outcome was inactive.
As for `CC1CC(=O)CC(C)(C)C1` (stereo not drawn), the result in [1], in test [3], in test [4], in test [16], in [6] and in test [7] was inactive. Moreover, the result in [8], in [9], in [10], in test [11] and in test [12] was inactive.
For the compound `O=c1c(O)c(-c2ccc(O)cc2O)oc2cc(O)cc(O)c12`, the compound was classed as inactive in test [1], in test [3], in test [4], in test [5], in test [17] and in test [14]. In addition, the outcome in test [6], in [7], in test [8], in [9], in test [10] and in [11] was inactive. For the same compound, the outcome in [12] was inactive.
`CC=CC(=O)OCC(C)C`: the result in test [1], in test [2], in [5], in test [16], in test [6] and in test [8] was inactive. Further, the compound was called inactive in test [9], in [15], in [10], in test [11] and in test [12].
As for `OCCCc1ccccc1`, the compound was called inactive in test [1], in [3], in test [4], in test [5], in test [16] and in test [17]. Also, the compound was classed as inactive in test [6], in [7], in [8], in test [9], in test [10] and in [11]. Further, the compound was called inactive in test [12].

A word on the AC50: it is the midpoint of the concentration-response curve, whichever way the signal moves.
